This note sets out measurements from ChEMBL document CHEMBL4808148, “HDAC6 screening dataset using tau-based substrate in an enzymatic assay yields selective inhibitors and activators” (2021).

Hit rate of the full screen: of about 5,600 compounds, about 150 (2.7%) showed an effect of 50% or more. The sample as a whole holds a higher share of strong results than the screen did.

Assay [1] addresses T1, Protein deacetylase HDAC6 (Homo sapiens) (UniProt Q9UBN7).
T1 sequence (whole entry): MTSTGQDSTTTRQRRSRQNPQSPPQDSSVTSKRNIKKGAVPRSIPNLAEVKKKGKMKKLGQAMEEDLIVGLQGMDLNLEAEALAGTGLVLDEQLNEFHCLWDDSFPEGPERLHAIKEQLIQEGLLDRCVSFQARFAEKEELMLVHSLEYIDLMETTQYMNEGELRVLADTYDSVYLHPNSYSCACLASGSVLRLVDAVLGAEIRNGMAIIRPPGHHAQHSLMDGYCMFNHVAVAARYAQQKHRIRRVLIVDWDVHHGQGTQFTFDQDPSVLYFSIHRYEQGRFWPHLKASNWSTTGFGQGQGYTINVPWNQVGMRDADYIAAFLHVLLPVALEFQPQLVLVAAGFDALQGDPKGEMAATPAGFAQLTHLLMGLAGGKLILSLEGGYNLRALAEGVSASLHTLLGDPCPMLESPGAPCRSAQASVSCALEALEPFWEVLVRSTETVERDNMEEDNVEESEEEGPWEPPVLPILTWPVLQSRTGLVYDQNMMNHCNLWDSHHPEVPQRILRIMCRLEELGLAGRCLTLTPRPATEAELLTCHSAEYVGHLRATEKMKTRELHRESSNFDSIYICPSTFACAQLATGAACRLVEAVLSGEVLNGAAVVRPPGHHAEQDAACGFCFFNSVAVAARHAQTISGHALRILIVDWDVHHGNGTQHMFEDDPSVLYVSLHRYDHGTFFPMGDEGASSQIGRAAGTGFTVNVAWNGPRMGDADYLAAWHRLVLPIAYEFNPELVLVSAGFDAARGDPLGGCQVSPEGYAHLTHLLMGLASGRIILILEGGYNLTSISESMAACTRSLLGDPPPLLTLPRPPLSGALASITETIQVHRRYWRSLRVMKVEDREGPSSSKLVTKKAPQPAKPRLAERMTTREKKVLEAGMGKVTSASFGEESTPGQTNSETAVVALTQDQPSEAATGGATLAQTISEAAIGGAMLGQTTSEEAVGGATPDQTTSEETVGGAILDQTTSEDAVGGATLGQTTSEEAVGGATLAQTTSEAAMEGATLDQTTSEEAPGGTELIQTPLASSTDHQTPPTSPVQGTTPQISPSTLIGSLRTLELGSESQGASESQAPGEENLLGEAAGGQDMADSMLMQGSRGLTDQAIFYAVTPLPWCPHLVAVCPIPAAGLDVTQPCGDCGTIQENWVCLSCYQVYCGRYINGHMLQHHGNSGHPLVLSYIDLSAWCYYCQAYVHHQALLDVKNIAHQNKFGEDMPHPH
The settings on record: at 10 µM.

Assay [2] addresses Protein deacetylase HDAC6 (Homo sapiens) (UniProt Q9UBN7). The conditions noted are these: at 10 µM. This is another data set of the same source.

As for `Nc1nc(N)c2nc(-c3cccc(O)c3)cnc2n1`, the inhibition in assay [1] was determined as 66.2%. Still for that read-out and setting: with `Cc1cc(OCC(=O)O)cc(C)c1Cc1ccc(O)c(C(C)C)c1` the figure was -5.84%; with `Nc1n[nH]c2nc3ccccc3nc12`, 33.5%; with `CCOc1ccc2nc(S(N)(=O)=O)sc2c1`, 1.88%.

On to `CS(=O)(=O)N(Cc1ccco1)CC(O)Cn1c2ccccc2c2ccccc21` (stereo not drawn), for which the inhibition in assay [1] was found to be -5.79%. Consider `COc1ccc(C2C(=O)c3ccccc3C2=O)cc1`, for which, in assay [1], the inhibition came to 97.2%. In the case of `CC(=O)Nc1ccc(C(=O)O)cc1`, the inhibition in assay [1] was -3.9%. Still for that read-out and setting: to `CCCCCCCCCCCCCCCC(=O)NCCO` belongs -0.28%; to `CO[C@H]1CC[C@@H](C(=O)c2ccc3nc4c(cc3c2)CCCO4)CC1`, 1.73%. In the case of `CO/N=C1\C[C@@H](C(=O)NC[C@@H](O)c2ccccc2)N(C(=O)c2ccc(-c3ccccc3C)cc2)C1`, the inhibition in assay [1] was -5.99%.

For the compound `C[C@@H]1CC(=O)c2c(ccc3c2C(=O)c2cccc(O)c2C3=O)C1`, the inhibition in assay [1] stood at 77.5%. For `COc1cc2c(cc1OC)-c1c(C)c3ccc(OC)c(OC)c3c[n+]1CC2`, in assay [1], the inhibition was -0.34%. Regarding `CSc1ccc(C(=O)N[C@@H]2CCCC[C@@H]2NC(=O)CNC(=O)c2cc(C(F)(F)F)ccc2NC(=O)NC(C)C)cc1`, the inhibition in assay [1] was -5.32%. `CN1C(=O)N[C@H](Cc2c[nH]c3c(Cl)cccc23)C1=O`: in assay [1], the inhibition is 2.4%. For `Nc1cc2c3ccccc3ccc2c2ccccc12`, in assay [1], the inhibition came to 23.6%.

For `CC(=O)Nc1ccc(CC(=O)O)cc1`, the inhibition in assay [1] is -5.64%. On the same count and under the same terms, to `COC(=O)[C@H](CC(C)C)NC(=O)c1ccc(NC[C@@H](N)CS)cc1-c1cccc2ccccc12` belongs 3.13%; to `CCC(CC)Nc1cc(C)nc(Oc2c(C)cc(C)cc2C)c1C`, -6.76%. Consider `O=C(NCC(=O)N1CCCCC1)Nc1ccc2nnsc2c1`, for which, in assay [1], the inhibition stood at 4.96%.

Regarding `O=C(c1ccccc1)c1ccc2n1CCC2C(=O)O` (stereo not drawn), the inhibition in assay [1] was found to be 75.8%.

As for `O=C1Nc2ccccc2/C1=C1/Nc2ccccc2/C1=N\O`, the inhibition in assay [1] was 36.4%.

As for `O=c1cc(N2CCN(c3cccc(C(F)(F)F)c3)CC2)[nH]c(=O)n1C1CCCCC1`, in assay [1], the inhibition was -1.42%. In the case of `Cc1c(-c2ccc(-c3ccccc3F)cc2)nc2ccc(F)cc2c1C(=O)O`, the inhibition in assay [1] worked out at -2.53%.

In the case of `Cc1cc(C)cc(NC(=O)Nc2ccc(OS(N)(=O)=O)cc2)c1`, the inhibition in assay [1] was 76.1%. On to `CCC(CC)Nc1nc(C)c(-c2ccc(OC(F)(F)F)cc2OC)nc1OC`, for which the inhibition in assay [1] is -3.03%. For the compound `Cn1c(NCCN(CCO)CCCc2ccc([N+](=O)[O-])cc2)cc(=O)n(C)c1=O`, in assay [1], the inhibition was -7.89%. Take `CC(C)C(=O)c1ccc(O)c(O)c1`: the inhibition in assay [1] was 0.03%. Consider `N=C(N)c1ccc(/N=N/Nc2ccc(C(=N)N)cc2)cc1`, for which the inhibition in assay [1] came to -8.86%. The same measure, in the same setting: to `O=C(N/N=C/c1ccccc1O)c1ccccc1O` belongs 77.3%; to `O=C(O)c1ccccc1`, 3.92%; to `COC(=O)CC1CC(c2ccc(O)cc2)=NO1` (stereo not drawn), 68.8%. Same read-out and setting: with `CCN(c1ccccc1)c1cc(NC)[n+](C)c(C)n1` the figure was -1.77%; with `CCOC(=O)[C@@]1(CCCCCCOc2ccc(Cl)cc2)CO1`, -2.98%; with `Cc1ccc(-c2ncn(-c3ccc(Nc4nccc(-c5cccc(N6CCOCC6)c5)n4)cc3)n2)cn1`, 14.5%. As to `CCc1ccc(/C=C2/SC(=S)NC2=O)cc1`, the inhibition in assay [1] was 16.7%. Consider `CN(C)Cc1c(C(=O)NCCOc2ccc(C(=O)NO)cc2)oc2ccccc12`, for which the inhibition in assay [1] turned out to be 97.9%. Still for that read-out and setting: to `COc1cc(NC(=O)c2ccc(-c3ccc(Cl)cc3)o2)cc(OC)c1` belongs 4.45%. For `O=C(O)CC/C=C\C[C@@H]1CO[C@H](c2ccccc2Cl)O[C@@H]1c1ccccc1O`, the inhibition in assay [1] is 11.4%. On to `O[C@H]1CC[C@H](Nc2ncc3nc(Nc4c(F)cc(F)cc4F)n([C@H]4CCOC4)c3n2)CC1`, for which the inhibition in assay [1] is -4.44%. For `O=C(O)c1ccc2c(c1)nc(Nc1cccc(Cl)c1)c1ccncc12`, in assay [1], the inhibition is -4.86%.

Turning to `CC(C)(Sc1ccncc1-c1ccc(C#N)c2ccccc12)C(=O)O`, the inhibition in assay [1] was 2.75%. For the compound `CN(C)CC(O)Cn1c2ccc(Br)cc2c2cc(Br)ccc21` (stereo not drawn), the inhibition in assay [1] was -0.45%. As to `Nc1nccc(/C=C/c2ccccc2)n1`, the inhibition in assay [1] stood at 96.2%. Regarding `CC(=O)c1ccc2c(c1)[C@@H]1C=CC[C@@H]1[C@H](c1cc3c(cc1Br)OCO3)N2`, the inhibition in assay [1] came out at -3.37%. `O=C(CN1C(=O)C2(CCCC2)NC[C@H]1c1cc(F)cc(F)c1)Nc1ccc2c(c1)C[C@@]1(C2)C(=O)Nc2ncccc21`: in assay [1], the inhibition was determined as -4.92%. Turning to `Cc1ccc(OCCSc2ncccn2)c(Br)c1`, in assay [1], the inhibition turned out to be 77.5%. The same measure, in the same setting: with `FC(F)(F)c1ccc(Nc2ncnc3cc(-c4ncccc4C(F)(F)F)ccc23)cc1` the figure was 6.46%; with `N#C/C(=C\c1ccc(O)c(O)c1)C(=O)NCc1ccccc1`, 54.9%. For `O=S(=O)(NCCCCCCc1ccccc1)c1cccc2c(Cl)cccc12`, the inhibition in assay [1] is -3.75%. For `N#CCC1(n2cc(-c3ncnc4[nH]ccc34)cn2)CN(C2CCN(C(=O)c3ccnc(C(F)(F)F)c3F)CC2)C1`, in assay [1], the inhibition was -4.32%. For `c1nc2c(NC3CCCCC3)nc(Nc3ccc(N4CCOCC4)cc3)nc2[nH]1`, the inhibition in assay [1] turned out to be -4.12%. As to COLISTIMETHATE SODIUM, CHEMBL1201441, the inhibition in assay [2] is 0.02%. In the case of `COc1ccc(Cl)cc1C(=O)NCCc1ccc(C(=O)O)cc1`, the inhibition in assay [1] is -2.67%.
